Compounds with a hit are over-represented: about 12% of the library has one in this group of screens.
Shiga toxin inh = Shiga toxin inhibition; 290,000 tested, 9.2% active; inhibition, % at 38.7 µM; Vero cells, Shiga toxin protein synthesis inhibition reporter; in the data active = inhibition mostly above about 28%, no sharp cut-off; inactive = mostly below about 43%; also: 0% is about no effect
CHX counter = affects cycloheximide protein synthesis inhibition readout, counter-screen. max response, %. cell reporter, cycloheximide protein synthesis inhibition counterscreen. 300,000 tested, 12% active; in the data active = max response mostly above about 13%, no sharp cut-off; inactive = mostly below about 14%; also: read at 38.3 µM for the half of the compounds with a filed dose; 0% is about no effect
NS1 function inh = influenza NS1 inhibition | 270,000 tested, 0.4% active | AID 2326 | Potency, µM (titrated, usually from 46.1 µM), inactives show at the highest dose activity, positive = more growth; also: potency is read from the fitted curve at half-maximal effect; actives are rising curves; nearly all actives have a fitted effect of over 50% in size
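A cell-based growth assay was used: compounds that relieve NS1-induced slow growth of budding yeast raise OD600. Assay medium was yeast nitrogen base with ammonium sulphate and -URA supplement, pH 6.0, with 2% galactose.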
SARS PLpro yeast = SARS-CoV PLP inhibition in yeast; Potency, µM (titrated, usually from 32.9 µM), for inactives: at the top dose activity, positive = growth rescue, actives largely listed as activators; 330,000 tested, 0.19% active; S. cerevisiae expressing SARS-CoV PLpro, growth rescue; AID 485353; also: potency is read from the fitted curve at half-maximal effect; 0% is about no effect; nearly all actives have a fitted effect of over 55% in size
The depositor's hits bear a star; ? = inconclusive; . = no result shown. Unless noted, calls follow the shape of the full dose curve.

SMILES | Shiga toxin inh | CHX counter | NS1 function inh | SARS PLpro yeast
C[C@H](CO)N1C[C@H](C)[C@@H](CN(C)S(C)(=O)=O)Oc2ccc(NC(=O)c3ccncc3)cc2C1=O | . | . | . | 5.2%
Cc1ccc(-c2noc(CCCc3ccccc3)n2)cc1 | 62.2* | 30.7* | ? | -2.6%
O=C(/C=C/c1ccc(Cl)c(Cl)c1)n1cccn1 | -16.0 | -1.6 | 0.4% | 2.1%
O=C(NC(=S)NCCCN1CCOCC1)c1ccc(Br)cc1 | 25.3 | 21.3* | . | 1.3%
COc1cc(OC)cc(C(=O)Nn2cc(C(=O)Nc3c(F)cccc3F)c3ccccc3c2=O)c1 | -15.3 | -5.8 | 2.0% | 0.9%
CC(=O)c1c(C)[nH]c(C(=O)Nc2nc(-c3ccc(-c4ccccc4)cc3)cs2)c1C | 64.2* | 10.9 | -0.1% | 10.0%
Cc1cc(C)cc(NC(=O)C2CCN(S(C)(=O)=O)CC2)c1 | . | -1.5 | 18.8% | 2.7%
O=C(Nc1ccccc1Br)c1cc(=O)c2ccccc2o1 | 99.4* | 22.9 | -16.3% | -1.7%
COc1cccc(NC(=O)Nc2nc(SC(C)(C)C)ns2)c1 | . | 25.3* | -32.8% | -4.3%
O=C(/C=C/c1ccc(F)cc1)N1CCCN(C(=O)/C=C/c2ccc(F)cc2)CC1 | 0.6 | 5.0 | -8.0% | 11.4%
CN(CC(=O)Nc1ccccc1F)Cc1cccs1 | 7.9 | 7.8 | 3.2% | -1.2%
COc1ccccc1/C=C/C(=O)NCC(=O)N/N=C/c1cccnc1 | 16.8 | -1.0 | 7.7% | 9.8%
N#CCSc1nc2c(cc1C#N)CCCC2 | 57.2 | 30.4* | -63.0% | -16.3%
Clc1ccc(-n2ncc3c(NCc4cccnc4)ncnc32)cc1Cl | 27.4 | 34.3* | 0.2% | 0.6%
COC(=O)Nc1ccc(S(=O)(=O)N2CCCC(C(=O)O)C2)cc1 (configuration not stated) | 7.2 | -2.5 | 0.6% | 0.4%
NC1=NC[C@H](Cc2ccc(O)cc2)N1CCc1cc(C(F)(F)F)cc(C(F)(F)F)c1 | 16.1 | 18.5* | -8.5% | 0.9%
CCCN(CCC)C(=O)c1cc2c(=O)n3cccc(C)c3nc2s1 | -20.8 | -1.6 | -4.8% | 1.5%
O=C(OCc1csc(-c2ccccc2)n1)c1ccccc1O | 109.7* | 61.3* | . | 1.8%
O=C(CSc1nc2cc(Cl)ccc2o1)NC1CC1 | . | . | . | -0.3%
CCCOC(=O)c1ccc(NC(=O)Cc2cccs2)cc1 | 50.5* | 34.5* | -23.5% | -4.7%
CCC(=O)Nc1ccc(C(=O)OCc2ccccc2)cc1 | 77.4* | 39.0* | . | -4.4%
CCN(CC)C(=O)CSc1nnc([C@@H](N)C(C)C)o1 | 2.7 | -3.1 | 0.0% | 1.7%
COc1ccc(CCNC(=O)c2nnn(-c3ccccc3OC)c2N)cc1OC | -2.1 | -1.8 | -8.4% | -11.1%
Cc1ccccc1CN1CCCOCCS1(=O)=O | -2.2 | 0.9 | 4.3% | -0.4%
O=C(NCCC(=O)N1CCCC1)c1ccccc1Cl | 19.3 | 17.5* | 4.3% | -1.5%
SMILES | Shiga toxin inh | CHX counter | NS1 function inh | SARS PLpro yeast
O=C(c1cc(COc2c(F)cccc2F)on1)N1CCN(C2CCCCC2)C(=O)C1 | 1.3 | 3.2 | -14.4% | -4.8%
N#C/C(=C\c1ccccc1O)C(=O)Nc1ccccn1 | 81.6* | 21.2* | -6.3% | -0.5%
OCCCn1c(-c2ccccc2)n[nH]c1=S | 36.8* | 20.8* | 14.4% | 29.9%
CC(N=C1NS(=O)(=O)c2ccccc21)C(=O)N1CCc2ccccc2C1 (configuration not stated) | 45.7* | 19.2* | 5.9% | 2.1%
Cc1noc(C)c1COc1cccc(C(=O)Nc2ccc3c(c2)OCO3)c1 | 61.2* | 28.5* | . | -2.9%
Cc1cnc(C(=O)OC(C(=O)c2c[nH]c3ccccc23)c2ccccc2)cn1 (configuration not stated) | . | . | . | -10.1%
COc1ccc(C2Nc3ccccc3C(=O)N2NS(=O)(=O)c2ccc(C)cc2)cc1 (configuration not stated) | 1.3 | 2.7 | . | -1.2%
O=C(CN(C(=O)c1csnn1)c1cccc(Cl)c1)NC1CCCCC1 | -2.1 | -7.2 | 1.3% | 2.1%
COc1ccccc1C(C)N(C)Cc1nc(COc2ccccc2)no1 (configuration not stated) | 22.9 | 7.5 | -5.6% | -0.1%
O=C(Nc1cnc2ccccc2c1)N1CCOCC1 | 64.0* | 42.4* | -0.4% | -2.3%
NS(=O)(=O)c1ccc(N=Nc2c(O)c(C(=O)O)cc3ccccc23)cc1 | 6.5 | 3.5 | -2.9% | 1.4%
CCOc1ccc(C(=O)Nc2ccc3[nH]ncc3c2)cc1 | 31.8 | 18.9* | 26.8% | 3.1%
Cc1sc2c(c1C)C(=O)NC(c1ccccc1F)N2 (configuration not stated) | 99.8* | 30.7* | -8.9% | 3.1%
COc1ccc(C2/C=C\CN([S+](=O)([O-])c3ccc4ccccc4c3)C(C)C(=O)N2Cc2ccc(F)cc2)cc1 (configuration not stated) | 148.5* | 84.1 | . | .
O=C(Nc1scc(-c2ccccc2)c1C(=O)O)c1ccccc1F | 24.1 | 21.8* | -53.7% | -3.9%
